Source: PubChem BioAssay (NCATS)
Records with an inconclusive call do not appear. Calls of active or inactive are those of the source. Calls come from the whole dose curve; as a rule, active = well fitted activation curve with a large enough effect; inconclusive = small, poorly fitted or top-dose-only effect; inactive = no such curve, though single readings can be large or run the other way.

Target: Cellular tumor antigen p53 (Homo sapiens) (UniProt P04637)
Experiment: Primary qHTS for small molecule compounds that upregulate eGFP-tagged delta133p53alpha (in N-terminal) cells. (AID 2060322);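 note: series mostly up to about 56 µM; 0% = DMSO vehicle and 100% = reference activator; nearly all actives have a fitted effect of over 75% in size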
Conditions: NCI-H358 eGFP-delta133p53alpha fluorescence, 24 h; activation: stronger effect = higher value
How it was run: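 NCI-H358 cells pre-induced 24 h with 10 ng/ml doxycycline to express N-terminal eGFP-delta133p53alpha, then dosed 24 h at 37C without doxycycline; fixed, Hoechst-stained, GFP intensity by laser scanning cytometry, normalized to DMSO (0%) and 57.5 uM 5-azacytidine (100%).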

Chain of Cellular tumor antigen p53 (Homo sapiens) (P04637 whole entry, looked up): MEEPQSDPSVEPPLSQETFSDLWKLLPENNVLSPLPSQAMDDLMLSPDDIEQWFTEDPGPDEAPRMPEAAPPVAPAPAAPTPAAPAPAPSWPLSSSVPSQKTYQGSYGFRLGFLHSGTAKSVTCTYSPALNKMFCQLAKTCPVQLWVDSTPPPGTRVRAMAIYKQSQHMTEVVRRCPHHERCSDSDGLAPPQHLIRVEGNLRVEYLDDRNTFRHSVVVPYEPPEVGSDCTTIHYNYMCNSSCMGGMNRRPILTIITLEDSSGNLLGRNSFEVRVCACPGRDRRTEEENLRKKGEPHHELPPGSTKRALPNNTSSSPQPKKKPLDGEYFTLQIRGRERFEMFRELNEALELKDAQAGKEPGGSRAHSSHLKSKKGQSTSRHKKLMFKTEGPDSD

| SMILES | activation |
| --- | --- |
| CC1(O)CC(O)C2(O)C=COC(O[C@@H]3O[C@H](CO)[C@@H](O)[C@H](O)[C@H]3O)C12 (stereo partly drawn) | 0.893% (inactive) |
| CC(=O)O[C@@H]1[C@@H](O)[C@H](O[C@@H]2[C@@H](O)[C@@H](O)[C@H](O[C@H]3[C@H](O[C@H]4[C@H](O[C@H]5CC[C@@]6(C)C(CC[C@]7(C)C6CC=C6[C@@H]8CC(C)(C)CC[C@]8(C(=O)O)CC[C@]67C)[C@]5(C)CO)O[C@H](CO)[C@@H](O)[C@@H]4O)OC[C@@H](O)[C@@H]3O)O[C@H]2C)OC[C@H]1O (stereo partly drawn) | -3.05% (inactive) |
| C/C(=C\CCC(C)CCO)C(=O)OC[C@H]1O[C@@H](O[C@@H]2OC=C(C(=O)O)[C@H]3CC[C@](C)(O)[C@@H]23)C(O)[C@@H](O)C1O (stereo partly drawn) | -20.5% (inactive) |
| Cc1ncc(CCCN(C)C)cc1Nc1ncc2c(n1)-c1ccc(C(F)(F)F)cc1NC(=S)C2 | 22.3% (inactive) |
| OC[C@H]1O[C@@H](OCCc2ccccc2)[C@H](O[C@@H]2OC[C@@H](O)[C@H](O)[C@H]2O)[C@@H](O)[C@@H]1O | -11.5% (inactive) |
| CC(C)=CCC/C(C)=C/CC/C(C)=C/CC[C@]1(C)CCc2cc(O)cc(C)c2O1 | -3.05% (inactive) |
| O=C1Nc2ccc(O)cc2O[C@H]1O[C@@H]1O[C@H](CO)[C@@H](O)[C@H](O)[C@H]1O | -16.8% (inactive) |
| C[C@]1(O)CC[C@@H]2C(C(=O)O)=CO[C@@H](O[C@@H]3O[C@H](COC(=O)/C=C/c4ccc(O)c(O)c4)[C@@H](O)[C@H](O)[C@H]3O)[C@@H]21 | 0% (inactive) |
